Test results from the supplement of paper PMC8728848.
Only a selection was taken, and the strongest signals are over-represented in it overall.

Legend:
Assay in all cases: glycan array binding signal (z-score within array); higher = stronger binding
Conditions in all cases: glycan notation: IUPAC condensed, linker removed
[1] = target: Fuc(a1-2)Gal(b1-3)GalNAc(a1-3)[Fuc(a1-2)]Gal(b1-4)Glc
Outline: (§1)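 The Consortium for Functional Glycomics database supplied 3228 glycan arrays, of which those lacking an available protein sequence were dropped. The binding signal, a within-array Z-score, was averaged across arrays of the same protein sequence and across linkers. Negative scores can be read as non-binding.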

[2] = target: Fuc(a1-2)Gal(b1-3)GalNAc(b1-3)Gal
Outline: as §1

[3] = target: Fuc(a1-2)Gal(b1-3)GlcNAc(b1-2)Man(a1-3)[Fuc(a1-2)Gal(b1-3)GlcNAc(b1-2)Man(a1-6)]Man(b1-4)GlcNAc(b1-4)[Fuc(a1-6)]GlcNAc
Outline: as §1

[4] = target: Fuc(a1-2)Gal(b1-3)GlcNAc6S
Outline: as §1

Fuc(a1-2)Gal(b1-4)Glc = target: Fuc(a1-2)Gal(b1-4)Glc
Outline: as §1

[5] = target: Fuc(a1-2)[Gal(a1-3)]Gal(b1-4)GlcNAc(b1-2)Man
Outline: as §1

[6] = target: Fuc(a1-2)[GalNAc(a1-3)]Gal(b1-3)GlcNAc(b1-6)GalNAc
Outline: as §1

[7] = target: Fuc(a1-2)[GalNAc(a1-3)]Gal(b1-4)GlcNAc(b1-6)GalNAc
Outline: as §1

[8] = target: Fuc(a1-2)[GalNAc(a1-3)]Gal(b1-4)[Fuc(a1-3)]GlcNAc
Outline: as §1

[9] = target: Fuc(a1-2)[GalNAc(a1-4)]Gal(b1-4)GlcNAc
Outline: as §1

[10] = target: Fuc(a1-3)[GalNAc(b1-4)]GlcNAc6S
Outline: as §1

Gal(a1-3)Gal = target: Gal(a1-3)Gal
Outline: as §1

Gal(a1-4)Gal(b1-4)GlcNAc = target: Gal(a1-4)Gal(b1-4)GlcNAc
Outline: as §1

Gal(b1-2)Gal = target: Gal(b1-2)Gal
Outline: as §1

[11] = target: Gal(b1-3)GlcNAc(b1-2)Man(a1-3)[Gal(b1-3)GlcNAc(b1-2)Man(a1-6)]Man(b1-4)GlcNAc(b1-4)[Fuc(a1-6)]GlcNAc
Outline: as §1

[12] = target: Gal(b1-3)GlcNAc(b1-2)[Gal(b1-3)GlcNAc(b1-6)]Man(a1-6)[Gal(b1-3)GlcNAc(b1-2)Man(a1-3)]Man(b1-4)GlcNAc(b1-4)GlcNAc
Outline: as §1

[13] = target: Gal(b1-3)GlcNAc(b1-3)Gal(b1-4)[Fuc(a1-3)]GlcNAc(b1-6)[Gal(b1-3)GlcNAc(b1-3)]Gal(b1-4)Glc
Outline: as §1

[14] = target: Gal(b1-3)[Fuc(a1-4)]GlcNAc(b1-6)GalNAc
Outline: as §1

[15] = target: Gal(b1-3)[Neu5Ac(a2-6)]GalNAc
Outline: as §1

[16] = target: Gal(b1-4)GlcNAc(b1-2)[Gal(b1-4)GlcNAc(b1-6)]Man(a1-6)[Gal(b1-4)GlcNAc(b1-2)Man(a1-3)]Man(b1-4)GlcNAc(b1-4)GlcNAc
Outline: as §1

[17] = target: Gal(b1-4)GlcNAc(b1-2)[Gal(b1-4)GlcNAc(b1-6)]Man(a1-6)[Gal(b1-4)GlcNAc(b1-2)Man(a1-3)]Man(b1-4)GlcNAc(b1-4)[Fuc(a1-6)]GlcNAc
Outline: as §1

[18] = target: Gal(b1-4)GlcNAc(b1-3)Gal(b1-4)GlcNAc(b1-3)Gal(b1-4)GlcNAc(b1-3)Gal(b1-4)GlcNAc(b1-3)Gal(b1-4)GlcNAc(b1-2)[Gal(b1-4)GlcNAc(b1-3)Gal(b1-4)GlcNAc(b1-3)Gal(b1-4)GlcNAc(b1-3)Gal(b1-4)GlcNAc(b1-3)Gal(b1-4)GlcNAc(b1-6)]Man(a1-6)[Gal(b1-4)GlcNAc(b1-3)Gal(b1-4)GlcNAc(b1-3)Gal(b1-4)GlcNAc(b1-3)Gal(b1-4)GlcNAc(b1-3)Gal(b1-4)GlcNAc(b1-2)Man(a1-3)]Man(b1-4)GlcNAc(b1-4)[Fuc(a1-6)]GlcNAc
Outline: as §1

Gal4S(b1-4)GlcNAc = target: Gal4S(b1-4)GlcNAc
Outline: as §1

GalNAc(b1-3)Gal = target: GalNAc(b1-3)Gal
Outline: as §1

GalNAc(b1-4)GlcNAc = target: GalNAc(b1-4)GlcNAc
Outline: as §1

GalNAc3S(b1-4)GlcNAc3S = target: GalNAc3S(b1-4)GlcNAc3S
Outline: as §1

GalNAc6S(b1-4)GlcNAc = target: GalNAc6S(b1-4)GlcNAc
Outline: as §1

[19] = target: GlcNAc(b1-3)Gal(b1-4)GlcNAc(b1-2)[GlcNAc(b1-3)Gal(b1-4)GlcNAc(b1-6)]Man(a1-6)[GlcNAc(b1-3)Gal(b1-4)GlcNAc(b1-2)Man(a1-3)]Man(b1-4)GlcNAc(b1-4)GlcNAc
Outline: as §1

[20] = target: GlcNAc(b1-3)Gal(b1-4)GlcNAc(b1-3)Gal(b1-4)GlcNAc(b1-2)Man(a1-3)[GlcNAc(b1-3)Gal(b1-4)GlcNAc(b1-3)Gal(b1-4)GlcNAc(b1-2)Man(a1-6)]Man(b1-4)GlcNAc(b1-4)[Fuc(a1-6)]GlcNAc
Outline: as §1

[21] = target: GlcNAc(b1-4)[GlcNAc(b1-6)]GalNAc
Outline: as §1

Man(a1-3)[Man(a1-6)]Man = target: Man(a1-3)[Man(a1-6)]Man
Outline: as §1

[22] = target: Neu5Ac(a2-3)Gal(b1-3)GlcNAc(b1-2)Man
Outline: as §1

[23] = target: Neu5Ac(a2-3)Gal(b1-3)GlcNAc(b1-6)GalNAc
Outline: as §1

[24] = target: Neu5Ac(a2-3)Gal(b1-4)GlcNAc(b1-3)Gal(b1-4)GlcNAc(b1-3)Gal(b1-4)GlcNAc(b1-2)Man(a1-3)[Neu5Ac(a2-3)Gal(b1-4)GlcNAc(b1-3)Gal(b1-4)GlcNAc(b1-3)Gal(b1-4)GlcNAc(b1-2)Man(a1-6)]GalNAc
Outline: as §1

[25] = target: Neu5Ac(a2-3)Gal(b1-4)GlcNAc(b1-3)Gal(b1-4)GlcNAc(b1-3)GalNAc
Outline: as §1

[26] = target: Neu5Ac(a2-3)Gal(b1-4)GlcNAc(b1-3)GalNAc
Outline: as §1

[27] = target: Neu5Ac(a2-3)Gal(b1-4)GlcNAc(b1-6)GalNAc
Outline: as §1

[28] = target: Neu5Ac(a2-6)Gal(b1-4)GlcNAc(b1-2)[Neu5Ac(a2-6)Gal(b1-4)GlcNAc(b1-4)]Man(a1-3)[GlcNAc(b1-4)][Neu5Ac(a2-6)Gal(b1-4)GlcNAc(b1-2)[Neu5Ac(a2-6)Gal(b1-4)GlcNAc(b1-6)]Man(a1-6)]Man(b1-4)GlcNAc(b1-4)GlcNAc
Outline: as §1

[29] = target: Neu5Ac(a2-6)Gal(b1-4)GlcNAc(b1-3)GalNAc
Outline: as §1

[30] = target: Neu5Ac(a2-6)Gal(b1-4)GlcNAc(b1-6)[Gal(b1-3)GlcNAc(b1-3)]Gal(b1-4)Glc
Outline: as §1

Neu5Ac(a2-6)GalNAc = target: Neu5Ac(a2-6)GalNAc
Outline: as §1

[31] = target: Neu5Ac(a2-6)GalNAc(b1-4)GlcNAc6S
Outline: as §1

[32] = target: Neu5Ac(a2-8)Neu5Ac(a2-3)[Gal(b1-3)GalNAc(b1-4)]Gal(b1-4)Glc
Outline: as §1

[33] = target: Neu5Gc(a2-3)Gal(b1-4)GlcNAc
Outline: as §1

[34] = target: Neu5Gc(b2-6)Gal(b1-4)GlcNAc
Outline: as §1

B1: Cohesin-mDC-ASGPR (Macaca mulatta) (protein)
chain: LDITSHHHHHHDDLDAVRIKVDTVNAKPGDTVRIPVRFSGIPSKGIANCDFVYSYDPNVLEIIEIEPGDIIVDPNPDKSFDTAVYPDRKIIVFLFAEDSGTGAYAITKDGVFATIVAKVKEGAPNGLSVIKFVEVGGFANNDLVEQKTQFFDGGVNVGDTTEPATPTTPVTTPTTTDDLDAASSQNSKFQRDLVTLRTDFSNFTSNTVAEIQALTSQGSSVEEMIASLKAEVEVIKQEQQAVHSEMLLRVQRLMQDLNKLTCQVATLKNNASTERTCCPVNWVEHQDSCYWFSRSGMPWAEAEKHCQLENAHLVVINSREEQNFVQEHLSFAYTWMGLSDREGAWKWVDGTDYETGFQNWKPGQPDDWQGHGLGGGEDCAHFHPDGRWNDDVCQRPYYWVCEAGLTQASQESH
[1]
  glycan array binding signal (z-score): -0.406
[2]
  glycan array binding signal (z-score): 0.568
[3]
  glycan array binding signal (z-score): -0.227
[4]
  glycan array binding signal (z-score): 0.873
Fuc(a1-2)Gal(b1-4)Glc
  glycan array binding signal (z-score): -0.387
[5]
  glycan array binding signal (z-score): -0.34
[6]
  glycan array binding signal (z-score): 3.22
[7]
  glycan array binding signal (z-score): 3.46
[8]
  glycan array binding signal (z-score): 0.425
[9]
  glycan array binding signal (z-score): 3.47
[10]
  glycan array binding signal (z-score): 3.4
Gal(a1-3)Gal
  glycan array binding signal (z-score): -0.427
Gal(a1-4)Gal(b1-4)GlcNAc
  glycan array binding signal (z-score): -0.412
Gal(b1-2)Gal
  glycan array binding signal (z-score): -0.312
[11]
  glycan array binding signal (z-score): -0.402
[12]
  glycan array binding signal (z-score): -0.399
[13]
  glycan array binding signal (z-score): -0.418
[14]
  glycan array binding signal (z-score): 3.02
[15]
  glycan array binding signal (z-score): -0.372
[16]
  glycan array binding signal (z-score): -0.394
[17]
  glycan array binding signal (z-score): -0.418
[18]
  glycan array binding signal (z-score): -0.379
Gal4S(b1-4)GlcNAc
  glycan array binding signal (z-score): -0.407
GalNAc(b1-3)Gal
  glycan array binding signal (z-score): 3.51
GalNAc(b1-4)GlcNAc
  glycan array binding signal (z-score): 3.5
GalNAc3S(b1-4)GlcNAc3S
  glycan array binding signal (z-score): -0.428
GalNAc6S(b1-4)GlcNAc
  glycan array binding signal (z-score): 3.82
[19]
  glycan array binding signal (z-score): -0.07
[20]
  glycan array binding signal (z-score): -0.329
[21]
  glycan array binding signal (z-score): -0.393
Man(a1-3)[Man(a1-6)]Man
  glycan array binding signal (z-score): -0.397
[22]
  glycan array binding signal (z-score): -0.342
[23]
  glycan array binding signal (z-score): 3.56
[24]
  glycan array binding signal (z-score): -0.248
[25]
  glycan array binding signal (z-score): -0.413
[26]
  glycan array binding signal (z-score): -0.418
[27]
  glycan array binding signal (z-score): 3.67
[28]
  glycan array binding signal (z-score): -0.401
[29]
  glycan array binding signal (z-score): 2.03
[30]
  glycan array binding signal (z-score): -0.418
Neu5Ac(a2-6)GalNAc
  glycan array binding signal (z-score): 3.61
[31]
  glycan array binding signal (z-score): 2.56
[32]
  glycan array binding signal (z-score): 3.49
[33]
  glycan array binding signal (z-score): -0.399
[34]
  glycan array binding signal (z-score): -0.424
